Source: PubChem (NMMLSC)
Bead autofluor – flagged as autofluorescent in microsphere protease counterscreen; AID 624483; compound autofluorescence counterscreen, microsphere flow cytometry; hits give high values; 360,000 tested, 3.1% active; fluorescence intensity (no concentration beside the values); in the data active = fluorescence intensity above about 16000; inconclusive = no clear call, values can overlap the other calls
BoNT-F LC inh – BoNT/F light chain protease inhibitors, primary screen, biochemical, flow cytometry, MLPCN library. Botulinum neurotoxin type F light chain protease (Clostridium botulinum). Multiplex microsphere protease cleavage assay. inhibition, % at 10 µM. 360,000 tested, 0.22% active; in the data active = inhibition above about 35%, passing the limit was not always enough; inconclusive = no clear call, values can overlap the other calls; note: plate controls were buffer without enzyme for full effect and enzyme alone for no effect
Anthrax LF prot – Bacillus anthracis LF protease inhibitors, primary screen, biochemical, multiplex microsphere, MLPCN library | 360,000 tested, 0.12% active | inhibition, % at 10 µM | multiplex microsphere protease cleavage assay | Lethal factor (Bacillus anthracis), P15917; note: plate controls were buffer without enzyme for full effect and enzyme alone for no effect
BoNT-A LC inh2 – BoNT/A light chain protease inhibitors, primary screen, biochemical, flow cytometry, MLPCN library; Botulinum neurotoxin type A light chain protease (Clostridium botulinum A str. ATCC 3502); multiplex microsphere protease substrate cleavage; inhibition, % at 10 µM; 360,000 tested, 0.17% active; note: plate controls were buffer without enzyme for full effect and enzyme alone for no effect
An asterisk follows results filed as active; ? = inconclusive. Most compounds without a hit are left out; they make up all but 3.5% or so of the library. Cut-off read from the data, not from the text of the source, unless noted: active = inhibition above about 30%; inconclusive = no clear call, values can overlap the other calls; inactive = below that.

SMILES	Bead autofluor	BoNT-F LC inh	Anthrax LF prot	BoNT-A LC inh2
CN(C(=O)C1CCCN1S(=O)(=O)c1ccc(Cl)cc1)c1ccccc1 (configuration not stated)	7943	6	1	0
CCc1c(C)sc(NC(=O)OC)c1C(N)=O	17066*	-1	2	-1
Cn1c(CN2CCCCC2)nc2cc(NC(=O)c3ccccc3)ccc21	22188*	1	4	2
CCn1c(=O)cc(OCC(=O)Nc2ccc(C)cn2)c2ccccc21	19603*	2	0	0
CCc1ccc(N2CC(C(=O)Nc3ccc(S(=O)(=O)N4CCOCC4)cc3)CC2=O)cc1 (configuration not stated)	?	-5	0	2
Cc1cc2cc(CNC(=O)c3cccc([N+](=O)[O-])c3)ccc2n1C	4361	-9	-6	2
CSC(=O)CC(=O)NC(=O)c1ccccc1	25369*	-6	-2	-4
COc1ccc(CCn2c(O)c(C=NCCN3CCCCC3)c(=O)[nH]c2=O)cc1OC	20570*	6	2	4
Cc1noc(C)c1C(=O)Nc1nc2ccccc2s1	?	-1	2	-1
Cn1c(SCC(=O)OC2CCCCC2)nnc1-c1ccc2c(c1)OCO2	21547*	3	2	2
COc1ccc(NC(=O)c2cc(-c3cc(C)cc(F)c3)n[nH]2)cc1OC	3361	0	-4	0
COc1cccc(N(CC(=O)NC(C)(C)C)C(=O)C2CSC(=O)C2)c1 (configuration not stated)	20419*	0	-1	1
O=C(Nc1ccc2c(c1)OCO2)C1COc2ccccc2O1 (configuration not stated)	3103	-26	-2	-1
Cc1cc(NC(=O)CSc2nc3ccsc3c(=O)n2CCCCC(=O)O)no1	16845*	0	-2	-1
COCc1ccc(C(=O)N2CCCC(Nc3ccc4c(c3)OCCO4)C2)o1 (configuration not stated)	5430	2	0	0
O=C(N/N=C/c1ccccc1[N+](=O)[O-])c1ccc2nc[nH]c2c1	4316	49*	?	1
COC(=O)C1CSc2[nH]c(=O)sc2C1c1ccccc1 (configuration not stated)	23079*	0	-1	0
O=C(CCN=C1NS(=O)(=O)c2ccccc21)OCc1nnc(-c2ccc([N+](=O)[O-])cc2)o1	3414	5	-8	0
COc1ccc(-c2nc3ccc(C)cn3c2CC(C)(C)C)cc1OC	4828	-7	0	1
C/C(CCc1ccc2c(c1)OCO2)=N\N=C1\NC(=O)CC(C(=O)Nc2ccc(Cl)cc2)S1 (configuration not stated)	21037*	-4	-2	-3
CC1(C(=O)NC2CCCCCCC2)CC1(Cl)Cl (configuration not stated)	17224*	-3	-5	-3
CCc1ccc(/C=C2\SC(=S)N(CCCC(=O)N(CCO)c3ccccc3)C2=O)cc1	3707	-10	-6	0
CCOC(=O)c1cccc(NC(=O)CSc2nc3ccccc3c(=O)n2CC)c1	9775	3	-2	-1
COc1cccc(S(=O)(=O)Nc2ccc(C(=O)NCc3ccco3)cc2)c1	11265	1	-5	0
CCOC(=O)c1nnn(-c2nonc2N)c1CNC(C)C	21205*	1	-2	?
SMILES	Bead autofluor	BoNT-F LC inh	Anthrax LF prot	BoNT-A LC inh2
COc1cc(NC(=O)c2noc3c2CCC3)c(OC)cc1Cl	19679*	3	-1	3
COc1ccccc1OCCNC(=O)c1cc(F)c(F)cc1Cl	2189	0	-2	0
COc1cc2[nH]cc(C(=O)NCc3cccs3)c(=O)c2cc1OC	17586*	-6	0	-6
Cc1cccc(C(O)c2cnc(C)n2Cc2ccccc2)c1 (configuration not stated)	2862	-6	-10	-1
Cc1ccc(S(=O)(=O)N(C)c2nonc2C)cc1	19642*	-1	1	1
Cc1ccc(S(=O)(=O)N2Cc3ccccc3CC2C(N)=O)cc1 (configuration not stated)	3570	0	-5	0
